Bioassay records as filed in PubChem BioAssay.
A selection: hits, their analogues and other compounds. The true share with any hit is near 1.6%.
KCNQ2 inh: inhibitors of rat KCNQ2 potassium channel; hit rate 1.1% among 310,000; B-score at 10 µM; AID 2156; CHO-K1 KCNQ2, FluxOR thallium flux, 20 min; active compounds read low; O88943;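 active means fluorescence ratio B-score at most minus 3 library SDs, with starting brightness B-score within 2 library SDs, cut at about -5.5 in these data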
KCNQ2 enhance: potentiators of rat KCNQ2 potassium channel. CHO-K1 KCNQ2, FluxOR thallium flux fluorescence; active compounds read high. O88943. B-score at 10 µM. hit rate 0.54% among 310,000. AID 2239;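 active means fluorescence ratio B-score at least 3 SD of library B-scores, with initial fluorescence B-score within 3 of them, cut at about 5.3 in these data; same plate scores as AID 2156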;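 further: B-score of peak minus minimum over baseline fluorescence ratio after K+ and Tl+ stimulus; positive B-score means potentiation of KCNQ2 with more thallium influx and brighter signal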
KCNQ2 block conf: confirmation of rat KCNQ2 potassium channel inhibitors; hit rate 57% among 1,000; activity change, negative = inhibition, % at 10 µM; AID 493025; shares compounds with KCNQ2 inh; KCNQ2-expressing cells, thallium flux, inhibition; active compounds read low;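 further: 0% = vehicle wells and values are ratio percent relative to vehicle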
KCNQ1 spec: selectivity of KCNQ2 inhibitors against human KCNQ1; shares compounds with KCNQ2 inh; KCNQ1-expressing cells, FluxOR thallium flux fluorescence; active compounds read low; activity change, negative = inhibition, % at 10 µM; hit rate 15% among 1,000;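 active means activity change at least 3 SD of negative controls below their mean in both duplicate wells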;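 further: CHO cells stably transfected with KCNQ1 and depolarized by potassium stimulus; peak minus minimum fluorescence over baseline after thallium addition; 0% = vehicle negative control and -100% = blank without thallium stimulus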
Target sequence (P51787 whole entry, looked up): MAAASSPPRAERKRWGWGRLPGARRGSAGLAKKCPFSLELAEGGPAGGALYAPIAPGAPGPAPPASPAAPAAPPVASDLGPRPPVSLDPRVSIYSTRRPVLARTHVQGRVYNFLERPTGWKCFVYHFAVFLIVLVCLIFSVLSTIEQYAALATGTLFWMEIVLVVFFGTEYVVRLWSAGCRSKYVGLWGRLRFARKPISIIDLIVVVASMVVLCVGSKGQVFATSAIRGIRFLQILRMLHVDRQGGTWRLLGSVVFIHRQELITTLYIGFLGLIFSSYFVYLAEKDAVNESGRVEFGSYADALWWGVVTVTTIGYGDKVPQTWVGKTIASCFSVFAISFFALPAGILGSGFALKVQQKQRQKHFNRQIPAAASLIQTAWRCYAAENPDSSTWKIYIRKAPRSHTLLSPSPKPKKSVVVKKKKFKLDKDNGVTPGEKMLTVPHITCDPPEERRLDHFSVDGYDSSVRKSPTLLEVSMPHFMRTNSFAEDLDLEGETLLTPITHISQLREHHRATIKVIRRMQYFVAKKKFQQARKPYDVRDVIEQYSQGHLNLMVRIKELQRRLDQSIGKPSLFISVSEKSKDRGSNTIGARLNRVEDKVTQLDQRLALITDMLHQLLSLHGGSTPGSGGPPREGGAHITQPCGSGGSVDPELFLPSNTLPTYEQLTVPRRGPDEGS
CHO parental ctr: activity in parental CHO cells lacking KCNQ2 | shares compounds with KCNQ2 inh | thallium flux counter-screen; active compounds read low | activity change, % at 10 µM | hit rate 14% among 1,000;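 further: 0% = vehicle negative controls with stimulus buffer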
KCNQ2 patch conf: confirmation of rat KCNQ2 potassium channel inhibitors | KCNQ2-expressing cells, automated patch clamp current | hit rate 49% among 550 | calls only at 10 µM | shares compounds with KCNQ2 inh
An asterisk follows results filed as active; i = inactive; nt = no result given; + = active, no number. Unless noted, how the calls were made is not given here.

SMILES	KCNQ2 inh	KCNQ2 enhance	KCNQ2 block conf	KCNQ1 spec	CHO parental ctr	others
COCCN(CCOC)S(=O)(=O)c1ccc(C(=O)Nc2c(C)n(C)n(-c3ccccc3)c2=O)cc1	i	0.06	nt	nt	nt
CCC(=O)Nc1ccc(NC(=O)C23CC4CC(CC(C4)C2)C3)cn1	i	nt	nt	nt	nt
O=C(COc1ccccc1)NCC(c1ccco1)N1CCN(c2ccc(F)cc2)CC1 (centres undefined)	i	nt	nt	nt	nt
COc1cc2c(cc1NC(=O)COC(=O)C(CCSC)NC(=O)c1ccccc1Cl)oc1ccccc12 (centres undefined)	i	nt	nt	nt	nt
COc1ccc(CN(CCC(c2ccccc2)c2ccco2)C(=O)c2ccco2)cc1 (centres undefined)	-6.7*	-6.7	-38%*	-43%*	-36%*	KCNQ2 patch conf=i
COc1cccc(/C=C2\SC(=S)N(N3CCOCC3)C2=O)c1OC	-8.6*	-8.6	-34%*	i	i	KCNQ2 patch conf=i
Cc1ccc(-c2nc(-c3nccc4ccccc34)oc2-c2ccccc2)cc1	-9.2*	-9.2	-28%*	i	i	KCNQ2 patch conf=i
COc1cc(-c2nc3ccccn3c2NCc2ccccc2)ccc1SC1CCCCC1	-8.7*	-8.7	i	i	i
N#C/C(C(=O)N1CCCC1)=C1/N=C(N)c2ccccc21	i	0.06	nt	nt	nt
COc1ccc(CNCC(O)(c2ccc(Cl)cc2)c2ccc(Cl)cc2)cc1OC	i	nt	nt	nt	nt
CCOc1cc(N2CCOCC2)c(OCC)cc1NC(=O)CN1C(=O)NC(C)(C2CC2)C1=O (centres undefined)	i	nt	nt	nt	nt
CCCn1c(CN2CCN(C(=O)OCC)CC2)nc2cc(NC(C)=O)ccc21	i	nt	nt	nt	nt
COc1ccc2nc(NCc3ccccc3)[nH]c2c1	i	0.44	nt	nt	nt
CC1(NC(=O)Cc2ccc(S(=O)(=O)N3CCOCC3)s2)CCS(=O)(=O)C1 (centres undefined)	i	nt	nt	nt	nt
O=C(Nc1ccccc1N1CCOCC1)c1cc(-c2ccncc2)nc2ccccc12	-7.2*	-7.2	-50%*	-45%*	-38%*	KCNQ2 patch conf=+
COc1ccc(CCNC(=O)CCC(=O)NC2CCCC(C)C2C)cc1OC (centres undefined)	i	1.1	nt	nt	nt
COc1ccc(-c2cc(C(=O)N3CCOCC3)c3cc(C)ccc3n2)cc1	-7.2*	-7.2	-31%*	i	i	KCNQ2 patch conf=+
Cc1ccccc1OCC(=O)N1N=C(C(F)(F)F)CC1(O)C(C)(C)C (centres undefined)	-8.2*	-8.2	i	i	i
CCCCC1(C(=O)OCC)CC(CSC(=N)N)OC1=O (centres undefined)	i	nt	nt	nt	nt
O=c1[nH]cc(N=Cc2cc([N+](=O)[O-])ccc2O)c(=O)[nH]1	i	nt	nt	nt	nt
CN(CCCC(=O)Nc1ccc(Br)cc1F)S(=O)(=O)c1ccccc1	i	1.3	nt	nt	nt
O=C(NCc1ccco1)c1csc(Nc2ccccc2Cl)n1	-8.3*	-8.3	i	i	i
CCN(CC)C(=O)c1cc2c(=O)n3ccccc3nc2s1	i	0.76	nt	nt	nt
CC(C)(C)c1cccc(OCCCSc2ncccn2)c1	-9.2*	-9.2	i	i	i
CC(=O)c1cnc2c(-c3ccccc3)c(C)nn2c1C	i	nt	nt	nt	nt
SMILES	KCNQ2 inh	KCNQ2 enhance	KCNQ2 block conf	KCNQ1 spec	CHO parental ctr	others
CCC(C)[C@H](NC(=O)[C@@H]1CSC2c3ccccc3C(=O)N21)C(=O)NCc1ccncc1 (some centres undefined)	i	1.3	nt	nt	nt
Cc1cc(=O)c2cc(Br)ccc2[nH]1	i	nt	nt	nt	nt
CC(C)(C)n1nnnc1C(c1ccc(C(F)(F)F)cc1)N(Cc1ccccc1)Cc1ccco1 (centres undefined)	-11*	-11	-57%*	-58%*	-54%*
Cc1ccc(C)n1-n1c(C)nc2sc3c(c2c1=O)CCCCC3	i	nt	nt	nt	nt
CCOC(=O)/C(C)=N/NC(=O)c1ccc([N+](=O)[O-])cc1	i	5.1	nt	nt	nt
COC(=O)/C(=C\C(=O)c1ccccc1)Nc1cccc(C(F)(F)F)c1	-7.8*	-7.8	i	i	i
Cc1ccc2cc(C(c3nnnn3C3CCCC3)N3CCOCC3)c(=O)[nH]c2c1C (centres undefined)	-9.5*	-9.5	i	i	i
CCc1nnc(NC(=O)C(c2ccccc2)c2ccccc2)s1	i	0.85	nt	nt	nt
CC(C)(Oc1ccc(Cl)cc1)C(=O)N1CCN(c2ccccn2)CC1	-7.4*	-7.4	i	i	i
Cn1c2ccccc2c2c(C(=O)NCc3ccco3)cn(C3CCCCC3)c(=O)c21	-9.8*	-9.8	-26%*	i	i	KCNQ2 patch conf=+
COc1ccc(CNC(=O)CN(Cc2ccc(C)cc2)S(=O)(=O)c2ccc(Cl)cc2)cc1	-6.7*	-6.7	i	i	i
COc1ccc(-c2cnc(SCC(=O)Nc3cc(C)on3)n2Cc2ccco2)cc1	i	nt	nt	nt	nt
CCOC(=O)C1CCCN(CCc2ccccc2)C1 (centres undefined)	i	1.4	nt	nt	nt
CCC(=NCc1ccccc1)c1c(C(F)(F)F)[nH]n(-c2nc3ccccc3s2)c1=O	i	nt	nt	nt	nt
Cn1c(COc2cccc3ccccc23)nnc1SCC(=O)OC1CCCCC1	i	nt	nt	nt	nt
COc1ccc(Cc2nnc(N/N=C(\C)c3ccccc3)[nH]c2=O)cc1OC	i	0.72	nt	nt	nt
O=C(CN(c1ccc(Cl)c(Cl)c1)S(=O)(=O)c1ccccc1)N1CCc2ccccc2C1	-9.4*	-9.4	-33%*	i	i	KCNQ2 patch conf=+
COc1ccc(C[C@H]2CN3C(=NC[C@@H]3Cc3ccc(O)cc3)N2CCNC(=O)c2ccc(C)c(Br)c2)cc1	i	nt	nt	nt	nt
